From PubChem
SMN2 splice enh: qHTS Assay for Enhancers of SMN2 Splice Variant Expression. HEK293 SMN2-luciferase splicing reporter, luminescence, 30-36 h. Potency, µM (highest dose often 46.1 µM), without a hit: top-dose activity change, positive = activation, actives largely listed as activators. 2.8% of 210,000 active; further: % of control where 0% means no effect; nearly all actives have a fitted effect of over 55% in size
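qHTS luciferase splicing reporter: luminescence rises when SMN2 exon 7 is included in transfected HEK293 cells. Compound exposure lasted 30-36 h at 37C, with 4.5 mM final sodium butyrate as control, followed by a ONE-Glo read.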
FLuc counter: qHTS profiling assay for firefly luciferase inhibitor/activator using purifed enzyme and Km concentrations of substrates (counterscreen for miR-21 project) | Luciferin 4-monooxygenase (Photinus pyralis), P08659 | purified FLuc, Km substrates, luminescence inhibition | 6.9% of 360,000 active | AID 588342, 2011 | Potency, µM (doses to about 57.5 µM), without a hit: at the highest dose activity change, negative = inhibition, hits mostly inhibitors;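 further: plate controls were vehicle for no effect and reference inhibitor for full effect; nearly all actives have a fitted effect of over 55% in size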
Target sequence (P08659 whole entry, looked up): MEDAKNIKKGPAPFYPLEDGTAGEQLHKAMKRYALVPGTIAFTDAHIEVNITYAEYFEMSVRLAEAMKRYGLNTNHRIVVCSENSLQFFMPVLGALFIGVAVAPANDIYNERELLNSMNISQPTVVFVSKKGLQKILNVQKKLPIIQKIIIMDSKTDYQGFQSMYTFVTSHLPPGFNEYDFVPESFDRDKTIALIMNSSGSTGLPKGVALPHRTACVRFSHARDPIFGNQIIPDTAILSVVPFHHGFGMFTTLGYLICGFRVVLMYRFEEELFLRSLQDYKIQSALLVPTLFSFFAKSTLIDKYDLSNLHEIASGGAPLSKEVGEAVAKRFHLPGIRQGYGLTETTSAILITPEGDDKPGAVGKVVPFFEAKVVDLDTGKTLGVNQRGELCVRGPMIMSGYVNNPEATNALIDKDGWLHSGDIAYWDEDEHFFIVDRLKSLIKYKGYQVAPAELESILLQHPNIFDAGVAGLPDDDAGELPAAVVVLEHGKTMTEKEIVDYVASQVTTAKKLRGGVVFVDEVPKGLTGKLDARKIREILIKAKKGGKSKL
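Purified P. pyralis luciferase (10nM final) with 10uM D-luciferin and 10uM ATP (Km levels) in 50mM Tris acetate pH 7.5, 10mM Mg acetate, 0.01% Tween-20, 0.05% BSA; qHTS 6-point titration, ~60 µM downward; luminescence read.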
NPC1 prom act: qHTS Assay for NPC1 Promoter Activators; Huh7 NPC1 promoter luciferase reporter, 24 h; Potency, µM (top dose mostly 9.22 µM), without a hit: at the top dose activation, usual class: activators; 2.4% of 320,000 active; AID 485313, 2010; further: % of control where 0% means no effect; nearly all actives have a fitted effect of over 60% in size
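Readout is luciferase luminescence, reflecting NPC1 promoter activation in stably transfected Huh7 cells after 24 h compound exposure at 37 °C in reduced-serum medium with 10% FBS.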
Rab9 promoter act: qHTS Assay for Rab9 Promoter Activators; Potency, µM (titrated, usually from 9.22 µM), for inactives: at the highest dose activation, negative = inhibition, usual class: activators; Huh7 Rab9 promoter-luciferase reporter, luminescence, 24 h; 2.8% of 320,000 active; further: % of control where 0% means no effect; nearly all actives have a fitted effect of over 60% in size
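Huh7 cells stably carrying Rab9 promoter–luciferase reporter, plated 1500 cells/well, compound added after 2 h and incubated 24 h at 37 °C; luciferase luminescence then read after 10 min with detection reagent.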
ELG1 genotox: qHTS screen for small molecules that induce genotoxicity in human embryonic kidney (HEK293T) cells expressing luciferase-tagged ELG1; Potency, µM (top dose mostly 46 µM), inactives show top-dose activity change, positive = activation, actives largely listed as activators; 1.3% of 330,000 active; HEK293T ELG1-luciferase reporter, luminescence, 16 h; further: % of control where 0% means no effect; nearly all actives have a fitted effect of over 60% in size
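Cells (2,000/well) expressing the ELG1-luciferase fusion are dosed by pin tool and kept 16 hr at 37 °C, 5% CO2. Signal comes from ONE-Glo luciferase reagent after 30 min at room temperature.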
Active calls of the source: *; ? = inconclusive; · = not tested or not shown. Most compounds without a hit are left out; they make up all but 7.4% or so of the library. The call rests on the fitted dose curve; in most records, active means well fitted curve in the direction sought with a large enough effect; inconclusive means small, poorly fitted or top-dose-only effect, or another doubt; inactive means no such curve, though single readings can be large; an effect the other way counts as inactive or inconclusive. Potency means the concentration at half of the fitted maximal effect.

SMILES | SMN2 splice enh | FLuc counter | NPC1 prom act | Rab9 promoter act | ELG1 genotox
O=C(Nc1cccc(-c2ccc(N3CCCCC3)nn2)c1)c1ccco1 | · | 0.38µM* | 4µM* | 2.8µM* | 1.6µM*
O=C(COc1ccc(F)cc1Cl)Nc1cccc(S(=O)(=O)N2CCCC2)c1 | · | 13µM* | -1% | 3% | 0%
CCOC(=O)c1sc(=NC(=O)/C=C/c2ccccc2)n(C)c1C | 30% | -7% | ? | 1.6µM* | 15%
COc1ccc(C(=O)Nc2ccc3nc(C)sc3c2)cc1OC | · | ? | 18% | ? | 23%
Cc1nc(NC2CCCCC2)c2nc(-c3ccccc3)n(CCN3CCCC3)c2n1 | -10% | · | · | · | ·
O=C(NC1CCCN(Cc2ccccc2F)C1)C1CCC1 (stereo not given) | · | -2% | -4% | -3% | 1%
Clc1ccc(C2=Nn3c(nnc3-c3n[nH]c4c3CCC4)SC2)cc1Cl | 10µM* | 0% | -9% | -5% | ?
COc1ccc(-n2nc(C(=O)NCC(=O)N3CCN(c4ccccn4)CC3)c3ccccc3c2=O)cc1Cl | ? | 3µM* | 22% | ? | -14%
Cc1cc(C(=O)N/N=C/c2ccc([N+](=O)[O-])o2)c(C)o1 | · | 5% | -4% | -3% | -13%
O=C(O)c1cccc(-c2ccc3c(c2)OCO3)c1 | · | ? | -1% | 12% | 6%
Cc1cc(=O)n2[nH]c(-c3ccc(F)cc3)nc2n1 | 11% | 12µM* | 19% | 3% | ?
O=C(Nc1nnc2n1CCS2)c1cc(C(F)(F)F)cc(C(F)(F)F)c1 | · | -3% | · | · | ·
Oc1cccc(NC(=S)Nc2cccnc2)c1 | 4% | 1% | 0% | 2% | 0%
Cc1ccccc1C(=O)Nc1ccc(Br)c(C)n1 | 80% | 24µM* | ? | ? | 12µM*
N/C(=N\OC(=O)c1ccc2c(c1)OCO2)c1cccnc1 | · | 1.2µM* | ? | ? | ?
COc1cccc(NC(=O)Nn2cnnc2)c1 | · | 2% | -2% | 0% | 1%
CCc1nc2sc3c(=O)[nH]cnc3c2c2c1CSC(C)(C)C2 | · | -1% | -2% | -3% | 7%
CCCCCCOC(=O)c1ccc(OC(=O)c2cccnc2)cc1 | 14% | ? | 1% | 3% | 18µM*
CN1CCN(CC(=O)N(C)c2nc(-c3ccccc3)cs2)CC1 | -35% | 15µM* | 4µM* | 2.8µM* | ?
COc1cccc(-n2c(C)cc(/C=C3/C(=N)N4C(=NC3=O)SN=C4S(C)(=O)=O)c2C)c1 | 20% | 5.4µM* | 1% | 1% | 5%
Cc1ccc(NC(=O)COc2ccccc2)cc1Cl | · | ? | -5% | 0% | 15%
C/C(=N/NC(=O)C(=O)N/N=C(/C)c1ccccc1)c1ccccc1 | 17% | ? | 1% | 0% | 8%
CC(=O)Nc1cccc(-c2csc(NCc3ccco3)n2)c1 | ? | 17µM* | 8% | 1% | ?
COc1cc(/C=C/c2sc3ccccc3[n+]2CCCS(=O)(=O)[O-])ccc1O | -43% | 13µM* | -9% | -3% | -5%
CC(C)(C)C(=O)c1cnc(Nc2ccccc2Cl)s1 | 13µM* | 2.4µM* | · | · | ·
SMILES | SMN2 splice enh | FLuc counter | NPC1 prom act | Rab9 promoter act | ELG1 genotox
COc1ccc(/C(C)=N/Nc2ccc(F)cc2F)c(O)c1 | ? | 11µM* | 10% | ? | ?
C=CCn1c(C)cc(C(=O)CSc2nnc(NCc3ccccc3)s2)c1C | 3% | 17µM* | 7% | 11% | 13%
Cc1ccc(C)c(Nc2nc3ccccc3n3cnnc23)c1 | · | -1% | -4% | 1% | 2%
COc1ccc(CCNc2nc3cc(OC)c(OC)cc3c3nc(-c4ccccc4)nn23)cc1OC | -4% | -10% | · | · | ·
CC(C)NC(=O)N(C)C[C@H]1Oc2c(NC(=O)C3CC3)cccc2C(=O)N([C@H](C)CO)C[C@@H]1C | · | · | · | · | -1%
Cc1cc(C(=O)Nc2cccnc2)no1 | 4% | -2% | 0% | -1% | 4%
Cc1ccc(S(=O)(=O)Nc2ccc(N=Nc3ccc(O)cc3)cc2)cc1 | 16% | -11% | 1% | -4% | 4%
COc1cc(C(=O)N/N=C/c2ccccn2)cc(OC)c1OC | -16% | 3% | -22% | -4% | -3%
CCCCCc1cc(=O)c2ccccc2o1 | · | · | · | · | 13%
